# Experimental data reported in PubChem BioAssay (NCATS).
# Results filed as inconclusive are left out. A call without a number means that no potency is given here. Calls of active or inactive are those of the source. Calls come from the whole dose curve; as a rule, active = well fitted inhibition curve with a large enough effect; inconclusive = small, poorly fitted or top-dose-only effect; inactive = no such curve, though single readings can be large or run the other way.
# Columns and labels:
# [1] = tested on: Zika virus NS2B-NS3 protease (unlinked complex); experiment: Primary screen GU Rhodamine qHTS for Zika virus inhibitors: Unlinked NS2B-NS3 protease assay (AID 1347159); note: nearly all actives have a fitted effect of over 60% in size
# In short: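 Unlinked NS2B/NS3, 25 nM; Rhod110 peptide, 1.5 microM; compounds, up to 114 microM. Reaction run 15 min at RT in 10 mM Tris-HCl pH 8.0, 0.01% Tween 20; kinetic fluorescence change fitted with a 4-parameter Hill model.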
# [2] = tested on: Zika virus NS2B-NS3 protease (linked construct); experiment: Primary screen NINDS Rhodamine qHTS for Zika virus inhibitors (AID 1347160); note: nearly all actives have a fitted effect of over 55% in size
# In short: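 Single-chain NS2B-NS3 protease, 25 nM, pH 8.0; compounds preincubated 15 min. Activity: Rhodamine110 release from 1.5 microM substrate over 15 min, room temperature, data fitted to 4-parameter Hill.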
# Potency is the fitted concentration of half-maximal effect.
SMILES,Potency [1],Potency [2]
CN1CCN(Cc2ccc(NC(=O)Cc3ccc(Oc4cc(NC(=O)C5CC5)ncn4)cc3)cc2C(F)(F)F)CC1,inactive,inactive
Cc1ccc(-c2ncccn2)c(C(=O)N2C[C@H](COc3ccc(F)cn3)CC[C@H]2C)c1,inactive,inactive
CN(C)CCn1cc(-c2ccc(F)cc2)c(-n2cccc2)n1,inactive,inactive
CNc1nc(Nc2ccc(C(=O)N3CCOCC3)cc2OC)nc2[nH]cc(Cl)c12,inactive,inactive
CC1(C)CCCC2(C)C1C(=O)C=C(C(=O)O)C2(O)C(=O)O (stereo unspecified),inactive,inactive
C=C(COC(=O)C(O)C(O)CN)C12OC1C1(C)C(=CC2=O)C(O)C(O)CC1C (stereo unspecified),inactive,inactive
CN1CCN(S(=O)(=O)c2ccc(-c3cnc(N)c(C(=O)Nc4cccnc4)n3)cc2)CC1,inactive,inactive
CC(=O)OC1C(=O)C2C3OCC4=C3[C@@](C)(CC[C@@H]4O)CC[C@]2(C)[C@H]1C(C)C (stereo partly specified),inactive,inactive
NC(N)=NC(=O)c1cnn(-c2cccc3ncccc23)c1C1CC1,inactive,inactive
Fc1ccc(-c2nc(-c3c(F)cccc3F)[nH]c2-c2ccncc2)cc1,inactive,inactive
CCCOc1ccc(S(=O)(=O)N2CCN(CCO)CC2)cc1-c1nc2c(CCC)cn(CC)c2c(=O)[nH]1,inactive,inactive
C=C1CC2OC(=O)C(=C)C2C(O)/C=C(\C)CCC1O (stereo unspecified),inactive,inactive
CCC(C)C1NC(=O)C(Cc2ccccc2)NC(=O)C(CCCCCC(=O)C(O)CO)NC(=O)C2CCCCN2C1=O (stereo unspecified),inactive,inactive
O=[N+]([O-])c1cn2c(n1)OC[C@@H](OCc1ccc(-c3ccc(OC(F)(F)F)cc3)nc1)C2,inactive,inactive
COC1CC(=O)C23C(=O)NC(Cc4c[nH]c5ccccc45)C2C(C)C2(C)OC2C3/C=C/CC(C)CC1O (stereo unspecified),inactive,inactive
CO[C@@H]1CC(OC2CCC3(C)C(CCC45CCC(C6=CC(=O)OC6)C(C)(CCC43)C5=O)C2)O[C@H](C)[C@@H]1O[C@@H]1O[C@H](CO[C@@H]2O[C@H](CO)[C@@H](O)[C@H](O)[C@H]2O)[C@@H](O)[C@H](O)[C@H]1O (stereo partly specified),inactive,inactive
COc1cc(C(C)C)c(Oc2cnc(N)nc2N)cc1I,inactive,inactive
Nc1ncnc2c1c(-c1ccc(Oc3ccccc3)cc1)nn2[C@@H]1CCCNC1,inactive,inactive
COc1cccc(-c2cn(-c3ccc(CCN4CCC(O)CC4)cc3)c3ncnc(N)c23)c1,inactive,inactive
CC(NCCCc1cccc(C(F)(F)F)c1)c1cccc2ccccc12 (stereo unspecified),inactive,inactive
C#CCCCn1cc(-c2cccc3c2N[C@H](C)CC(=O)N3)cn1,inactive,inactive
CC(=O)O[C@H]1C[C@H](OC(C)=O)[C@]2(C)[C@H](CC[C@@]34O[C@@H]3C3=C(C)C(=O)O[C@@H]3C[C@H]42)C1(C)C,inactive,inactive
CC1(C)CC[C@]23CO[C@@]4(CCC5[C@@]6(C)CC[C@H](O[C@@H]7OC[C@H](O[C@@H]8O[C@H](CO)[C@@H](O)[C@H](O)[C@H]8O[C@@H]8OC[C@@H](O)[C@H](O)[C@H]8O)[C@H](O)[C@H]7O[C@@H]7O[C@H](CO)[C@@H](O)[C@H](O)[C@H]7O)[C@@](C)(CO)C6CC[C@@]5(C)[C@]4(C)C[C@H]2O)[C@@H]3C1 (stereo partly specified),inactive,inactive
CCNC(=O)c1noc(-c2cc(Cl)c(O)cc2O)c1-c1ccc(OC)cc1,inactive,inactive
COc1cccc(-c2cc(F)ccc2C2Cc3nc(N)nc(C)c3C(=O)N2)n1 (stereo unspecified),inactive,inactive
CC(=O)O[C@@H]1CC[C@@]2(C)C(CC[C@]3(C)C2[C@H](O)C=C2[C@H]4[C@@H](C)[C@H](C)CC[C@]4(C)CC[C@]23C)[C@@]1(C)C(=O)O (stereo partly specified),7.08 µM (active),11.2 µM (active)
CC(=O)O[C@H]1CC(C)(C)CC2[C@]13CO[C@@]21CCC2[C@@]4(C)CC[C@H](O[C@@H]5OC[C@H](O[C@@H]6O[C@H](CO)[C@@H](O)[C@H](O)[C@H]6O[C@@H]6OC[C@@H](O)[C@H](O)[C@H]6O)[C@H](O)[C@H]5O[C@@H]5O[C@H](CO)[C@@H](O)[C@H](O)[C@H]5O)[C@@](C)(CO)C4CC[C@@]2(C)[C@]1(C)C[C@H]3O (stereo partly specified),inactive,inactive
CCCc1cc(C)[nH]c(=O)c1CNC(=O)c1cc(-c2ccc(N3CCN(C(C)C)CC3)nc2)cc2c1cnn2C(C)C,inactive,inactive
